From PubChem BioAssay (Tox21) come the findings set out here.

Several values for one entry are separate records, joined by “and”; a condition that tells them apart may be missing. Equal values may be shown once. Inconclusive results are not listed. Activity calls are given as the source filed them. Unless noted, the call rests on the fitted dose curve; in most records, active means well fitted curve in the direction sought with a large enough effect in the repeat runs; inconclusive means weak or mixed curves; inactive means no such curve, though single readings can be large; an effect the other way counts as inactive or inconclusive.

Experiment [1] is described as follows: qHTS assay for small molecule agonists of the p53 signaling pathway (AID 651631; calls by dose curve; further: nearly all actives have a fitted effect of over 15% in size; further: potency means the concentration at half of the fitted maximal effect). The method in brief:
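Testing took place in human colorectal HCT-116 cells with stable p53RE-driven beta-lactamase. After 16 h of compound exposure at 37 °C, a FRET substrate was added and fluorescence recorded 2 h later.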

Experiment [2] can be described thus: qHTS assay for small molecules that induce genotoxicity in human embryonic kidney cells expressing luciferase-tagged ATAD5 (AID 651632). Further: nearly all actives have a fitted effect of over 15% in size. The method, boiled down:
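Genotoxicity read-out via ATAD5-luciferase: HEK293T cells, 16 hr compound incubation at 37C, Amplite detection.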
A general note: In qHTS, concentration-response curves come from the screen itself.

Experiment [3] in a line: qHTS assay for small molecule agonists of the p53 signaling pathway - cell viability (AID 651633; calls by dose curve; further: nearly all actives have a fitted effect of over 30% in size; further: potency means the concentration at half of the fitted maximal effect). The method, boiled down: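 p53RE-bla cells, seeded at 4,000 per well and rested 5 h at 37 C/5% CO2, received compounds in DMSO for 16 h at 37 C. CellTiter-Glo was then added, and luminescence was read after 30 min at room temperature to gauge cytotoxicity.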
A short description of experiment [4]: qHTS assay for small molecules that induce genotoxicity in human embryonic kidney cells expressing luciferase-tagged ATAD5 - cell viability (AID 651634; calls by dose curve; further: nearly all actives have a fitted effect of over 25% in size; further: potency means the concentration at half of the fitted maximal effect). The method in brief:
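Live-cell protease activity (CellTiter-Fluor, fluorescence) indicates viability. HEK293T cells with luciferase-tagged ATAD5; 15.5 hr compound treatment at 37C.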

The nature of experiment [5]: qHTS assay for small molecule disruptors of the mitochondrial membrane potential - cell viability (AID 720634; calls by dose curve;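 further: human HepG2 liver cancer cells; series mostly up to about 83 µM; nearly all actives have a fitted effect of over 20% in size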). The method in brief: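 Human hepatoma HepG2 cells were treated for 1 hr with test chemicals, then given m-MPI dye and CellTiter-Glo. Cell viability reflects luminescence proportional to cellular ATP.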
Experiment [6] can be described thus: qHTS assay for small molecule disruptors of the mitochondrial membrane potential (AID 720635). Further: potency means the concentration at half of the fitted maximal effect. The method in brief:
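HepG2 cells (2,000/well) attached overnight at 37C, then took compound for 1 hr at 37C, 5% CO2. Mito-MPS dye was added for 30 min; fluorescence was read at 490/535 nm (monomers) and 540/590 nm (aggregates).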

Experiment [7] in a line: qHTS assay to test for compound auto fluorescence at 590 nm (red) in HepG2 cells (AID 720674). The method, boiled down:
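Intrinsic compound fluorescence in the red window (Ex/Em 540/590 nm) is measured in attached HepG2 cells exposed for 1 hr, DMSO vehicle as baseline, benchmarked to Rose Bengal sodium.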

Experiment [8] can be described thus: qHTS assay to test for compound auto fluorescence at 535 nm (green) in HepG2 cells (AID 720675).
The nature of experiment [9]: qHTS assay to test for compound auto fluorescence at 460 nm (blue) in HEK293 cells (AID 720678). The method, boiled down: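 Cells were seeded and left to adhere for 4-5 hr at 37C. Compounds were then pin-transferred. After an overnight incubation at 37C under 5% CO2, intrinsic fluorescence at 405/460 nm was measured and referenced to triamterene.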
The nature of experiment [10]: qHTS assay to test for compound auto fluorescence at 590 nm (red) in HEK293 cells (AID 720679). The method, boiled down: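 Each well held 2,000 HEK293 cells in medium containing 10% dialyzed FBS. Following 4-5 hr attachment at 37C, 23 nL test compound or DMSO was added; plates sat overnight, and red fluorescence (540/590nm) was recorded.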
Experiment [11] is described as follows: qHTS assay to test for compound auto fluorescence at 535 nm (green) in HEK293 cells (AID 720680).
A short description of experiment [12]: qHTS assay to test for compound auto fluorescence at 460 nm (blue) in HEK293 cell free culture (AID 720681). The method in brief:
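Test compounds were pinned into cell-free culture medium (DMEM with 10% FBS) and fluorescence was read directly at Ex/Em 405/460 nm. Signals were expressed as fluorescence equivalents of triamterene, with DMSO vehicle as control.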

A short description of experiment [13]: qHTS assay to test for compound auto fluorescence at 535 nm (green) in HEK293 cell free culture (AID 720682). The method in brief: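 DMEM + 10% FBS, cell-free; cpd or DMSO pinned in; Ex485/Em535 read; output as fluorescein-equivalent signal.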
The nature of experiment [14]: qHTS assay to test for compound auto fluorescence at 590 nm (red) in HEK293 cell free culture (AID 720683). The method in brief:
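Tox21 10K library compounds were pinned into cell-free DMEM with 10% FBS and fluorescence was read at excitation 540 nm. Activity is expressed as Rose Bengal sodium equivalency.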

Experiment [15] in a line: qHTS assay to test for compound auto fluorescence at 590 nm (red) in HepG2 cell free culture (AID 720684). The method in brief: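 Measured in medium alone (MEM containing 10% FBS) following pintool addition of compound; emission at 590 nm with 540 nm excitation, referenced to Rose Bengal sodium.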
The nature of experiment [16]: qHTS assay to test for compound auto fluorescence at 460 nm (blue) in HepG2 cell free culture (AID 720685). The method, boiled down: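 Compound (23 nL) or DMSO pinned into cell-free MEM with 10% FBS; blue fluorescence read at 405/460 nm excitation/emission, expressed as auto-fluorescence equivalency to triamterene.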
The nature of experiment [17]: qHTS assay to test for compound auto fluorescence at 535 nm (green) in HepG2 cell free culture (AID 720686).
The nature of experiment [18]: qHTS assay to test for compound auto fluorescence at 460 nm (blue) in HepG2 cells (AID 720687). The method, boiled down:
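Cells (2,000/well in MEM with 10% FBS) attached overnight at 37 C, then were exposed to compound or DMSO for 1 hr at 37 C, 5% CO2. Fluorescence read at Ex/Em 405/460 nm, expressed as triamterene-equivalent signal.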

The target in experiment [19] is Glucocorticoid receptor (Homo sapiens) (UniProt P04150). Description: qHTS assay to identify small molecule agonists of the glucocorticoid receptor (GR) signaling pathway (AID 720691; active means well fitted activation curve with a large enough effect in the signal ratio in the repeat runs, not every such curve was filed as active; the % refers to the signal ratio). The method, boiled down:
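Beta-lactamase reporter activity, read as fluorescence intensity, was measured in GR-bla HeLa cells exposed to compounds for 18 h at 37 C and then loaded with LiveBLAzer B/G FRET substrate for 2 h at room temperature.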

Experiment [20] shares this target. Description: qHTS assay to identify small molecule antagonists of the glucocorticoid receptor (GR) signaling pathway (AID 720692; active means well fitted inhibition curve with a large enough effect in the signal ratio in the repeat runs, not every such curve was filed as active; the % refers to the signal ratio). The method, boiled down: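 Fluorescence from cleaved LiveBLAzer B/G FRET substrate reports GRE-driven beta-lactamase in HeLa cells; compounds are tested against 5 nM dexamethasone (final) over 18 h at 37 C, substrate incubation 2 h at room temperature.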

Glucocorticoid receptor (Homo sapiens), sequence (P04150 whole entry, looked up): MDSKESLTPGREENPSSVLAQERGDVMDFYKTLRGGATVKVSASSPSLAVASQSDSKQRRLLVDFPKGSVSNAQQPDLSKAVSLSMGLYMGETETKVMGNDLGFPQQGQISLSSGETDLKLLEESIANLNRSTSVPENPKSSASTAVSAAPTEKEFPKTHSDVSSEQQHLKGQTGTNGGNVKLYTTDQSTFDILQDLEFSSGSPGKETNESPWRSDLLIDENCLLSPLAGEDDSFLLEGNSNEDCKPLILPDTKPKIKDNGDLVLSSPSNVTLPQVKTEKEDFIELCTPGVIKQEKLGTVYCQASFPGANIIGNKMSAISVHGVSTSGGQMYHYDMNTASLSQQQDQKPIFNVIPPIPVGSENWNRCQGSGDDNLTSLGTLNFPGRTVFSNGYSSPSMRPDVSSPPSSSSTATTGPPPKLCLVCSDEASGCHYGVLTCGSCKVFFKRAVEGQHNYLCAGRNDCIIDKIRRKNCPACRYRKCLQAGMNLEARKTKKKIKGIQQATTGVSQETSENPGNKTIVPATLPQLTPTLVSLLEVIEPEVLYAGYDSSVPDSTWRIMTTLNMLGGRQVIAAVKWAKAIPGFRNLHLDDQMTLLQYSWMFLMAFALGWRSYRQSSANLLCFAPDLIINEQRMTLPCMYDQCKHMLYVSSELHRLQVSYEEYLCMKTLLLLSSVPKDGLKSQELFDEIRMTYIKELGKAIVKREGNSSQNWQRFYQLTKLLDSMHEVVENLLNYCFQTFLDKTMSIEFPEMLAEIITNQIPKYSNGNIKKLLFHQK

With `NC(N)=NC(=O)Cc1c(Cl)cccc1Cl`, the Potency entry in experiment [1], in [2], in experiment [3], in [4], in experiment [5] and in experiment [6] was “inactive” throughout. Also, the Potency entry in [8], in experiment [9], in experiment [11], in experiment [12], in [13] and in experiment [16] was “inactive” each time. For the same compound, the Potency entry in experiment [17], in experiment [18] and in experiment [19] was “inactive” each time. The compound was called inactive in [7], in [10], in experiment [14] and in experiment [15].
Consider `CCCNC(C)C(=O)Nc1ccccc1C` (stereo not drawn), for which the Potency entry in experiment [1], in experiment [2], in experiment [3], in experiment [4], in experiment [5] and in [6] was “inactive” each time. Further, the Potency entry in experiment [8], in experiment [9], in [12], in [13], in experiment [16] and in experiment [17] was “inactive” in each case. The Potency result in experiment [18], in experiment [19] and in experiment [20] was “inactive” each time. Also, the outcome in experiment [7], in [10], in [14] and in experiment [15] was inactive.
On to `Cc1cc(Cc2cc(C)cc(C(C)(C)C)c2O)c(O)c(C(C)(C)C)c1`, for which the Potency in experiment [1] was 30.6 µM (active); in [3], 13.8 µM (active) and 17.2 µM (active); in experiment [4] it was 61.4 µM (active) and 61.1 µM (active); in experiment [6], 1.23 µM (active) and 1.09 µM (active). For the same compound, the Potency entry in experiment [2], in [8], in experiment [9], in [11], in experiment [12] and in [13] was “inactive” in each case. For the same compound, the Potency result in [16], in experiment [17] and in experiment [18] was “inactive” throughout. The call in [7], in [10], in [14] and in [15] was inactive.
In the case of `COC(=O)[C@H]1[C@H]2C[C@@H]3c4[nH]c5cc(OC)ccc5c4CCN3C[C@H]2C[C@@H](OC(=O)c2cc(OC)c(OC)c(OC)c2)[C@@H]1OC`, the Potency result in experiment [1], in [2], in [3], in experiment [4], in experiment [5] and in experiment [8] was “inactive” each time. The Potency result in experiment [9], in experiment [11], in [13], in experiment [16], in experiment [17] and in experiment [18] was “inactive” in each case. In addition, the Potency entry in [19] is “inactive”. In addition, the Potency in experiment [6] was 48.5 µM (active). The call in experiment [10], in experiment [14] and in [15] was inactive.
For the compound `CCC[C@H](N[C@@H](C)C(=O)N1[C@H](C(=O)O)C[C@@H]2CCCC[C@@H]21)C(=O)OCC`, the Potency entry in experiment [1], in experiment [2], in experiment [3], in [4], in experiment [5] and in experiment [6] was “inactive” each time. Also, the Potency result in experiment [8], in experiment [9], in experiment [11], in experiment [12], in experiment [13] and in [16] was “inactive” each time. The Potency result in experiment [17], in [18], in experiment [19] and in experiment [20] was “inactive” in each case. Moreover, the call in experiment [10], in [14] and in [15] was inactive.
In the case of `c1ccc2n[nH]nc2c1`, the Potency result in [1], in experiment [2], in experiment [3], in [4], in [5] and in experiment [6] was “inactive” throughout. For the same compound, the Potency result in [8], in experiment [9], in experiment [11], in experiment [12], in experiment [13] and in [16] was “inactive” each time. For the same compound, the Potency entry in experiment [17], in experiment [18], in experiment [19] and in experiment [20] was “inactive” each time. In addition, the call in experiment [7], in experiment [10], in [14] and in experiment [15] was inactive.
In the case of `CC(C(O)c1ccc(O)cc1)N1CCC(Cc2ccccc2)CC1` (stereo not drawn), the Potency entry in experiment [1], in [2], in experiment [3], in experiment [4], in [5] and in experiment [8] was “inactive” throughout. The Potency result in experiment [9], in [12], in experiment [13], in experiment [16], in experiment [17] and in experiment [18] was “inactive” each time. In addition, in [19], the Potency entry is “inactive”. Further, the compound was classed as inactive in experiment [7], in experiment [10], in experiment [14] and in experiment [15].
